According to PubChem BioAssay AID651789 (National Center for Advancing Translational Sciences (NCATS), 2012):
Records with an inconclusive call do not appear. Values without a mark were called inactive. Activity calls are given as the source filed them. Calls come from the whole dose curve; as a rule, active = well fitted inhibition curve with a large enough effect; inconclusive = small, poorly fitted or top-dose-only effect; inactive = no such curve, though single readings can be large or run the other way.

experiment: Acumen qHTS Assay for Inhibitors of the mTORC1 Signaling Pathway in WT MEF Cells: Hit Validation; settings: Acumen imaging; series mostly up to 37.3 µM; activity change, negative = inhibition: at the top concentration; note: nearly all actives have a fitted effect of over 60% in size;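 for activity change, negative = inhibition: phospho-rpS6 Ser235/236 immunofluorescence normalised to propidium iodide cell stain; percent of cells above a cutoff set by 7.5 nM rapamycin treated wells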
Summary of the method: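 Read-out is immunofluorescent phospho-rpS6 (Ser235/236) normalised to PI-stained cell number, reported as % active cells using a 7.5 nM rapamycin threshold. Cells: WT or Tsc2-/-, p53-/- MEFs, compound-exposed 24 h at 37C; PI count also tracks viability.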
Potency is the fitted concentration of half-maximal effect.

Row | Compound | Potency | activity change, negative = inhibition [%]
1 | CCCC(=O)OC1=CN(Cc2ccccc2)S(=O)(=O)c2ccccc21 | 3.69 µM (active) | 
2 | COc1cc(-c2ccno2)ccc1S(=O)(=O)N1CCN(c2cc(C)ccc2C)CC1 |  | 0
3 | COc1ccc(CCNC(=O)c2ccc3c(c2)N(Cc2ccccc2)CCS3)cc1OC |  | 11.5
4 | COc1ccc(S(=O)(=O)N(Cc2nc(-c3cccc(C)c3)no2)C2CCCCC2)cc1 |  | 7.2
5 | CN(Cc1ccccc1)C(=O)CSc1c2c(nc3ccc(Cl)cc13)CCCC2 |  | -27.7
6 | CCCCCCCCCCCCCCC[C@H](O)[C@@H](N)CO |  | -6.82
7 | CCOc1ccc(NC(=O)N(Cc2c[nH]c3ccccc23)C2CCCCCC2)cc1 |  | -4.58
8 | CN(CCCNC(=O)c1cc2c(Cl)nc3ccccc3c2s1)Cc1ccccc1 |  | -20.5
9 | CCOc1ccc(CCNC(=O)CCc2c(C)nc3cc(-c4ccccc4OC)nn3c2C)cc1 |  | 1.97
10 | Cc1cccc(Cn2cc(C(=O)Nc3ccc(F)c(C(F)(F)F)c3)ccc2=O)c1 |  | 0.763
11 | CN(C)CCN(Cc1ccco1)C(=O)c1cc2c(s1)-c1ccccc1OC2 |  | 1.53
12 | CCOc1cc(C(=O)Nc2ccc(-c3cn4cccnc4n3)cc2)cc(OCC)c1OCC |  | 29.8
13 | Cc1ccc(C)c(N2CCN(CCCNC(=O)c3nnc(Cc4ccc(F)cc4Cl)o3)CC2)c1 |  | -11.5
14 | Cc1c(C(=O)OC2CCC(C)CC2)[nH]c2c1C(=O)CC(c1ccc(F)cc1)C2 (stereo not given) |  | -0.763
15 | Cc1ccc(NC(=O)CSc2nc(=O)cc(N)n2CCc2ccccc2)cc1 |  | 23.5
16 | CCOc1ccc(S(=O)(=O)Nc2ccc(OC)c(Cl)c2)c2cccnc12 |  | -2.29
17 | Nc1nc(Nc2ccccc2F)sc1C(=O)c1ccc(Cl)cc1 |  | 37.1
18 | CCOc1ccc(NC(=O)c2sc3nc4c(cc3c2N)CCCCCC4)cc1 |  | -9.68
19 | CCN(c1ccccc1)S(=O)(=O)c1cc(C(=O)Nc2ccc(Br)cc2)ccc1F | 13.1 µM (active) | 
20 | CC(C)(C)OC(=O)N1CCC(c2c(C(=O)NCCN3CCC(Cc4ccccc4)CC3)cnn2-c2cccc(Cl)c2)CC1 | 10.4 µM (active) | 

Row | Compound | Potency | activity change, negative = inhibition [%]
21 | Nc1c(C(=O)NCc2ccccc2)nnn1Cc1cccc(Br)c1 | 13.1 µM (active) | 
22 | Cc1ccc(C)c(Cn2c3ccccc3c3cnn(CC(=O)NC(C)CCc4ccccc4)c(=O)c32)c1 (stereo not given) | 18.5 µM (active) | 
23 | CCOc1cc(-c2nnc(SCC(=O)NCc3ccccc3)nc2-c2ccc(OC)c(OCC)c2)ccc1OC | 0.927 µM (active) | 
24 | CCC1=Nc2cc(C(=O)NC3CCCC3)ccc2Sc2ccc(Br)cc21 | 1.85 µM (active) | 
25 | COc1ccccc1C1C=C(c2ccc(Cl)cc2)Nc2nc(-c3ccc(Cl)cc3)nn21 (stereo not given) |  | -2.29
26 | Cc1cccc(CS(=O)(=O)c2ncc(Cl)c(C(=O)NCc3ccccc3)n2)c1 | 13.1 µM (active) | 
27 | CCOC(=O)c1cnc2ccc(OCC)cc2c1NCCc1ccc(OC)c(OC)c1 |  | -5.38
28 | Cc1nn(CCCC(=O)NCc2cccc(Cl)c2)c(=O)c2c1sc1ccccc12 |  | 8.4
29 | CCOC(=O)C(Cc1c[nH]c2ccccc12)NC(=O)COc1ccc(Cl)cc1 (stereo not given) |  | 0.217
30 | COc1ccccc1NC(=O)CSc1ccc(-c2ccccn2)nn1 |  | -12.8
31 | CCCCOC(=O)c1ccc(NC(=O)c2ccc3c(c2)CCN3S(=O)(=O)c2ccccc2)cc1 |  | 4.42
32 | CCCCS(=O)(=O)c1oc(-c2ccc(F)cc2)nc1S(=O)(=O)c1ccc(C)cc1 | 5.21 µM (active) | 
33 | C=CCc1c(C)nc2nc(SCC(=O)Nc3ccc(C)c(C)c3)nn2c1C | 1.17 µM (active) | 
34 | CCc1ccc(OCC(=O)N(Cc2ccc(C)cc2)Cc2ccco2)cc1 |  | 24
35 | CCCCNC(=O)CSc1nc2nc(C)c(Cc3ccccc3C)c(C)n2n1 |  | 17.8
36 | Cc1cc(NCc2ccc(Cl)cc2)n2cnnc2n1 |  | -27.1
37 | CC(C)c1ccc(NS(=O)(=O)c2ccc3nc(-c4ccccc4)[nH]c3c2)cc1 |  | 6.87
38 | COc1cccc(/C=C(\C#N)c2nc3ccc(C)cc3[nH]2)c1 |  | -27.4
39 | Cc1cc(C)c2oc(-c3cccc(NC(=O)COc4ccc([N+](=O)[O-])cc4)c3)nc2c1 |  | 1.31
40 | O=C(Nc1ccc(-c2cc(C(F)(F)F)nn2-c2ccccc2)cc1)c1cccc(F)c1 |  | -23.2
